# Data from publication PMC12136788.
# Positions count from the first letter of the chain named. Over roughly 24,000 sequences, “enrichment r” has its median near 0.99; the highest 2% begin near 3.7. The full list was thinned out, with the highest values kept by preference.
# T1: UNK ZnF1-3 (human, UniProt Q9C0B0 31-174)
# T1 sequence: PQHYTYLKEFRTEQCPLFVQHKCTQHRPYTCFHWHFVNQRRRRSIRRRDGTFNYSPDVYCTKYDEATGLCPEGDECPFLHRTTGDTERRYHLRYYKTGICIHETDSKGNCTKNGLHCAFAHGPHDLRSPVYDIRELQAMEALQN
# B1: chr5:145543945:145543946:-_ENSG00000133706_ENST00000545646|hu_hu|hu_hu_hu_mus_True|1_108 (ssRNA)
# RNA: GGGAGUUCUACAGUCCGACGAUCCUGAAUAGCCAGUGGUGGGAAAUAAUCAAGCCAGUGCUCUGCUUCAGAAAACUUCACUAUGUCGUCAUCAGAGAGCCCAAGGGAUUUCAUAAUGUCCCACUGGUACUUAGAAGAUCCAGCCAACAGAGGAUUGAGCAUCA
# B2: chr14:62194323:62194324:+_ENSG00000100644_ENST00000337138|hu_mus|motif|central (ssRNA)
# RNA: GGGAGUUCUACAGUCCGACGAUCUCUUUCAUCACAGUAAGAAAAUUUCAUAUCGAGGCUGUGUCGACUGAGAAAUGUCUUGCGGUCGGAAGGAAUUUCAAUAUUUGACGGAUGAGGAAUGGGUUCACAAAUCAGCACCAAGCACAACAGAGGAUUGAGCAUCA
# B3: chrX:15845472:15845473:-_ENSG00000182287_ENST00000329235|hu_mus|motif|central (ssRNA)
# RNA: GGGAGUUCUACAGUCCGACGAUCCCACAAGAAGUCAUCAGCAAGGGAGGACAGUUAUGUCAGUCCAAUUUCUUCAAGAACACGGCGUGGGGUUUCAGCUUCUUUUGCAUCCUCCUGCAGGAGAUCGGCCUGCUCAAUUGCUUUCAACAGAGGAUUGAGCAUCA
# B4: chr17:8508246:8508247:-_ENSG00000133026_ENST00000269243|hu_hu|motif|central (ssRNA)
# RNA: GGGAGUUCUACAGUCCGACGAUCGUACAUUUCAAUAAUAUUCUCAGAGUAAAUUGGAAGAUUCUUGUAAGGGUUUAUAACGGCACAGAAGAGUCCAGAAUAAGUAUAGAUUAGUCCUGAAUAGUAGCGAUCCUUCAGAUUAUGCAACAGAGGAUUGAGCAUCA
# B5: 75584029_75587226_729_CDS_ENSG00000119638_ENST00000238616|human|control|control (ssRNA)
# RNA: GGGAGUUCUACAGUCCGACGAUCCGUCUCAGCCAUGGAAUACUCAGAAUUAAGUUUCUUUGCUAGGCCAUAAUCUCCAAGUUUUAUCAGGUUUGCCUUGGUCAGAAAAAUAUUUAAUGUCUUUAUAUCUCUAUGAAGGAUUCCCAACAGAGGAUUGAGCAUCA
# B6: chr18:86887116:86887117:+_ENSMUSG00000024647_ENSMUST00000068423|mus_mus|motif|central (ssRNA)
# RNA: GGGAGUUCUACAGUCCGACGAUCCGCGUCAGCUCCGCCAUUGUUAAGGGAUUCAUGAGCAAUGAGCAAUGCCAGGUUACGGAGGGAUCCCAGAGAAUAAAUUAAAAAAAAAAAAAAAUGAAAUCCACGUUGCAAGUUUGAAGCCAACAGAGGAUUGAGCAUCA
# B7: chr19:7360422:7360423:-_ENSMUSG00000024969_ENSMUST00000032557|mus_mus|FALSE|FALSE (ssRNA)
# RNA: GGGAGUUCUACAGUCCGACGAUCAUAAGGAGGACUGCCACAGAAAGUAUCCAGCUUGUUCCCAAAGGUGAAUUCGUUGCUAAAGCCAAAGUCUGCAAUCUUGAUGUUCAUAUCAGCAUCCAGGAGCAGGUUUUCUGCCUUUAGCAACAGAGGAUUGAGCAUCA
# B8: chr18:86887116:86887117:+_ENSMUSG00000024647_ENSMUST00000068423|mus_mus|FALSE|FALSE (ssRNA)
# RNA: B6 RNA with G80U, G81A
# B9: chr5:56168760:56168761:+_ENSG00000095015_ENST00000399503|hu_hu|motif|central (ssRNA)
# RNA: GGGAGUUCUACAGUCCGACGAUCUCUAGAAAAUAAGCAGCCAACGAGUUCCAUUCCAAACACCUGAAUCCAUGGCUCAGCGGAAUCUUUGUAAGCAGGAGGGAUUUGCUGAGUUCCAUAAUGAGUAAGGUUAAAAUUGCUCUCCAACAGAGGAUUGAGCAUCA
# B10: chr17:39847130:39847131:+_ENSG00000173812_ENST00000469257|hu_mus|motif|central (ssRNA)
# RNA: GGGAGUUCUACAGUCCGACGAUCAUUACAUUAUACAAGCUGUGAGGUUUUUAAACUUGUGACAAGGGACAGAAGGGAAAUUCGGCUCAUUGCAAGGAAAUCCUCACUUAAGCUUCAGAGAGCCACAAGCACUUAAAACCCAUGCAACAGAGGAUUGAGCAUCA
# B11: 9136497_9143069_760_3pUTR_ENSMUSG00000033499_ENSMUST00000091829|mouse|control|control (ssRNA)
# RNA: GGGAGUUCUACAGUCCGACGAUCCAGAAUUCCAAUGUUUUUUUAAGUACUUCCCGAGGGUCUUCCUGGCUUUCUGGUUGAGACUCAUUUCCUCCCGUAUCGUUGUUCUCAGGCAGAGGUUCAUAUUCUGAAUGGUCCAGAGCCCAACAGAGGAUUGAGCAUCA
# B12: 40924096_40924216_925_3pUTR_ENSMUSG00000028423_ENSMUST00000098143|mouse|control|control (ssRNA)
# RNA: GGGAGUUCUACAGUCCGACGAUCUCGUUGGUCUUUCUCUAAGAUUAUCCUUUGGAAUGGGGGACAUGUUGGUUUUGGGCCCUGCAUUUAUAUGCCGCUGACUCUCCUGUUUUGGUGGGUUCCUGCCUGGCCGUGGUCUGGCCCCAACAGAGGAUUGAGCAUCA
# B13: chr14:89307221:89307222:+_ENSG00000165533_ENST00000346301|hu_mus|hu_hu_hu_mus_False|98_98 (ssRNA)
# RNA: GGGAGUUCUACAGUCCGACGAUCUCCUGUUUGGUUAGUUCCAGGGAGCUUCAAAGAUGUGCCAGGGCGUGGGACCUGAGCAAUAGCAUUUUCAUCCAGGAUCAUUUCAGCAAUUCCUUCCUGGUCCACAUCAAUUUCAUCUAUCAACAGAGGAUUGAGCAUCA
# B14: chr7:151048522:151048523:+_ENSG00000013374_ENST00000566856|hu_mus|motif|central (ssRNA)
# RNA: GGGAGUUCUACAGUCCGACGAUCCUGUUUCUUAUUUAUUACGAUCUUGAUGUAAUUUUCUUGAAAUCCGAAAGUUUCAGCGGUUUGACACCUCAGGUCUCUACCAGUGACAUGCAAGCGGGUCUCCAACAAGCUUUUCUUAUCCAACAGAGGAUUGAGCAUCA
# B15: chr18:33597908:33597909:-_ENSMUSG00000042834_ENSMUST00000171533|mus_mus|FALSE|FALSE (ssRNA)
# RNA: GGGAGUUCUACAGUCCGACGAUCUACAUCAAAAGAGUACAUGGGUAAAAUAUAGAUAUACAGACAAUUGAUGAACAUAAACUACUAGGCUUGUUACAUCUAAAUGAAGAAAAAAAAAAACCGUGGGGGGGACUCUCAGCCUCUCAACAGAGGAUUGAGCAUCA
# B16: chr2:29001751:29001752:+_ENSG00000213639_ENST00000296122|perfect_dup|motif|central (ssRNA)
# RNA: GGGAGUUCUACAGUCCGACGAUCAGCCAAUAGCAAACAAAUGGUUUCCAAAGACUGCUUUCCUCUGUCCACAUAAUCUCCGGAGAAAAGAUAGUUGGCUUCUGGUGGGAAACCUCCAUAUUCAAAUAAUCUCAGUAAAUCUGUCAACAGAGGAUUGAGCAUCA
# B17: chr1:38489269:38489270:+_ENSG00000183520_ENST00000537711|hu_hu|FALSE|FALSE (ssRNA)
# RNA: GGGAGUUCUACAGUCCGACGAUCUUUGAAGUUACUAGAAAACGACAACAGAUUUUUGAUACAGAAUGACAAGGCUUAUCUAUAACACGUCAACGUUUUCGACGACUCUGAAAUUUAUAAAUAGCUGGGGAGUUCACCGUUUCUCAACAGAGGAUUGAGCAUCA
# B18: chr18:33597908:33597909:-_ENSMUSG00000042834_ENSMUST00000171533|mus_mus|motif|central (ssRNA)
# RNA: B15 RNA with U82G, A83G, U85G, A86G
# B19: chr2:160775391:160775392:-_ENSMUSG00000057133_ENSMUST00000039782|mus_hu|motif|central (ssRNA)
# RNA: GGGAGUUCUACAGUCCGACGAUCAAUGAGUCCAGGAGAUACUCCUGGGAUGAGAAAUGGGUUAAAAGCCACAGGACGGCGGGUAGUUAUUGCAGGUUCAGACUGAUCAGAAAAUGGACCUGGACCAGGCUUGUCCUCAGCUAACAACAGAGGAUUGAGCAUCA
# B20: chr2:160775391:160775392:-_ENSMUSG00000057133_ENSMUST00000039782|mus_hu|FALSE|FALSE (ssRNA)
# RNA: B19 RNA with G77U, G78A, G80U, G81A
# B21: chr3:35977374:35977375:+_ENSMUSG00000027710_ENSMUST00000011492|mus_hu|motif|central (ssRNA)
# RNA: GGGAGUUCUACAGUCCGACGAUCCACAGGUAUCUUGGUGUUUUCAAAAUGGACUUCACAAGUGUUGGAGCCCCGAAUGCCGGAUUUAUCUUCGGGUUUCCCAUUAGUGACUCCACCAAAGUCUCUUUCUACUAUGAAUGCUGUCAACAGAGGAUUGAGCAUCA
# B22: chr2:24917620:24917621:+_ENSMUSG00000006476_ENSMUST00000102931|mus_mus|motif|central (ssRNA)
# RNA: GGGAGUUCUACAGUCCGACGAUCAGUAAUGCUGCUUCCCUUCAAAUUGUUUCAGGGGUGUAAAAAAAUUGCACUUAUUUCGGUGAACCCCAUGGAGGGGAUCCCCAAUGCUGCUGCCUCCAGGCGAGGCAUGACAGGUCAAUGCAACAGAGGAUUGAGCAUCA
# Biological target: T1, UNK ZnF1-3
# Experiment: nsRBNS (natural sequence RNA bind-n-seq); RBNS binding buffer (assumed for nsRBNS): 25 mM Tris pH 7.5, 150 mM KCl, 3 mM MgCl2, 0.01% Triton X-100, 500 ug/ml BSA, 20 U/ml SUPERase-In, 4 C; UNK is unkempt and MSI1 is Musashi-1; names of the RNAs are library labels; protein concentration not given here; high values mean tight binding
row,Binder,binding signal [enrichment R]
1,B1,1.11
2,B2,1.84
3,B3,1.01
4,B4,1.92
5,B5,1.02
6,B6,8.87
7,B7,0.665
8,B8,6.14
9,B9,1.25
10,B10,1.49
11,B11,0.744
12,B12,0.527
13,B13,0.79
14,B14,0.692
15,B15,7.83
16,B16,1.36
17,B17,1.2
18,B18,6.83
19,B19,1.1
20,B20,0.911
21,B21,0.637
22,B22,1.02
